Bioassay records as filed in PubChem BioAssay.
In the library only some 1.3% were active in any assay of this set; here they are far more common.
TCR activator: Activators of T cell receptors: qHTS campaign; primary human leukocytes, anti-CD3, IL-2 HTRF, 48 h; 330,000 tested, under 10 active; Potency, µM (highest dose often 9.22 µM), for inactives: at the highest dose activation of IL-2 secretion, most hits filed as activators; note: % of control where 0% means no effect
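Readout: HTRF IL-2, Eu-cryptate/d2 antibody pair, 320nm excitation, 665nm emission. Stimulus: a-CD3 beads, no co-stimulation. Cells: primary human leukocytes. Exposure: 48 hr with compound.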
Mito fusion yeast: qHTS Assay for Small Molecule Inhibitors of Mitochondrial Division or Activators of Mitochondrial Fusion; S. cerevisiae fusion-defective mutant growth rescue, CellTiterGlo 48 h; Potency, µM (series often up to 46.1 µM), without a hit: at the highest dose growth rescue (activation), hits mostly activators; 320,000 compounds, 0.23% hits; AID 485298, 2010; note: potency is the fitted concentration of half-maximal effect; % of control where 0% means no effect; nearly all actives have a fitted effect of over 45% in size
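Yeast fusion mutant, YPEG (non-fermentable carbon), compound, 48 h at 37C non-permissive; CellTiterGlo added, 10 min RT, luminescence read. Rescued growth = division inhibition.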
BRCA1 expr up: qHTS Assay to Identify Small Molecule Activators of BRCA1 Expression | MCF7-BRCA1-FFLuc reporter, luminescence, 48 h; response scale: scaled: vehicle 0%, 10 µM genistein 100% | Potency, µM (doses to about 46.1 µM), inactives show at the top dose activation, actives largely listed as activators | 380,000 compounds, 1.1% hits | AID 624202, 2012; note: potency is the fitted concentration of half-maximal effect; nearly all actives have a fitted effect of over 80% in size
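Using MCF7 cells harboring a BRCA1 firefly luciferase reporter, plated 2 h before compound pinning, the screen measured luminescence after 48 h incubation. Responses were normalized to DMSO and 10 microM genistein, then fitted for concentration-effect.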
PTHR1 agonist: qHTS for PTHR1 Agonists: Primary Screen; Parathyroid hormone/parathyroid hormone-related peptide receptor (Homo sapiens), Q03431; HEK293 GP2 PTHR1 cells, GloSensor cAMP luminescence, 1 h; Potency, µM (titrated, usually from 115 µM), without a hit: at the highest dose activation, most hits filed as activators; 410,000 compounds, 0.075% hits; AID 743266, 2014; note: potency is the fitted concentration of half-maximal effect; nearly all actives have a fitted effect of over 55% in size
Target sequence (Q03431 whole entry, looked up): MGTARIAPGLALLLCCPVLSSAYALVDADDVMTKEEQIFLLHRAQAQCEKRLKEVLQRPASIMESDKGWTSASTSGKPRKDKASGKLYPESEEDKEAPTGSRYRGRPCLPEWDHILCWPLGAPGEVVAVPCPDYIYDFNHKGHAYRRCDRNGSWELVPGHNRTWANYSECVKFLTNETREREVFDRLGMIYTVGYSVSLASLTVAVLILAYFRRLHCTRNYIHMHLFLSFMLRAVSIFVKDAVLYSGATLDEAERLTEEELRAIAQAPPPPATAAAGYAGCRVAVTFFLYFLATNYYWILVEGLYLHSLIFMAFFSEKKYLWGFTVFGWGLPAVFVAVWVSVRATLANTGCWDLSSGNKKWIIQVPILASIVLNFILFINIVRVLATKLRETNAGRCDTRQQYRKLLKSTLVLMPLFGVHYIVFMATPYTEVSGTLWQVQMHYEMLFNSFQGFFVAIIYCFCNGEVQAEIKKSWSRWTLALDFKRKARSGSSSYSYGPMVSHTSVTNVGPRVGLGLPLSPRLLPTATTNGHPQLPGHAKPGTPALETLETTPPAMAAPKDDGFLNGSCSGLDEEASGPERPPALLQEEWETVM
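HEK-293-derived GP2 cells expressing PTHR1 and a GloSensor cAMP reporter, 3,000/well, plated overnight, given luciferin plus IBMX (each 0.5 mM as added) for 1 h at 37 °C, then compound for 1 h at 37 °C. Luminescence was read after 15 min at room temperature.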
IL-2 act: qHTS of IL-2 Activators | activation, % (series mostly up to about 46 µM) | AID 652025, 2013 | IL-2 activation reporter assay, cell-based qHTS; stimulated with anti-CD3/CD4/CD28 beads; in transgenic mouse T cells | 360,000 compounds, 0.065% hits; in the data active = activation above about 50%; inconclusive = mostly about 30% to 49%; note: 0% is about no effect
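Unstimulated transgenic mouse T cells, 750 per well, received compound and, after 60 minutes, anti-CD3/anti-CD4 bead plus anti-CD28 stimulation. EGFP and DsRed were quantified after 18 hours.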
BCR signal inh: qHTS Assay to Find Inhibitors of Chronic Active B-Cell Receptor Signaling. ABC-DLBCL IkBa-CBG/CBR reporter, luminescence ratio, 4 h. Potency, µM (highest dose often 46.1 µM), for inactives: at the highest dose activity change, negative = inhibition, actives largely listed as inhibitors. 340,000 compounds, 0.05% hits. AID 493014, 2011; active = well fitted inhibition curve with a large enough effect in the signal ratio, with a control signal flat, not every such curve was filed as active; inconclusive = small, poorly fitted or top-dose-only effect, or effect the other way, or a change in a side signal; the % refers to the signal ratio;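 note: potency is the fitted concentration of half-maximal effect; plate controls were basal doxycycline-induced cells for no effect and cells given 10 µM MG132 for full effect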
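Compounds up to 46 uM were incubated four hours with TMD8 cells whose green CBG68 luciferase is fused to IkappaBalpha; red CBR luminescence normalised the signal, and concentration-effect curves were fitted to fusion, red and ratio data.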
* marks the source's active call; other numbers are inactive results; i = inactive; ? = inconclusive; nt = not tested or not shown; [ ] = another dose, or the depositor's remark. Unless noted, calls come from the whole dose curve; as a rule, active = well fitted curve in the direction sought with a large enough effect; inconclusive = small, poorly fitted or top-dose-only effect, or another doubt; inactive = no such curve, though single readings can be large; an effect the other way counts as inactive or inconclusive.

SMILES	TCR activator	Mito fusion yeast	BRCA1 expr up	PTHR1 agonist	IL-2 act	BCR signal inh
COc1ccc(C(=O)c2ccsc2N)cc1	-1.9%	11.3%	11.2µM*	-9.7%	0.5	-10.2%
Cn1ccs/c1=N\C(=O)Nc1cccc(Cl)c1	1.0%	4.2%	3.55µM*	-4.3%	-1.4	?
CC1CCCC(NC(=O)/C=C/c2c(F)cccc2Cl)C1C (stereo not drawn)	1.6%	nt	11.2µM*	-4.9%	-0.7	nt
Cc1ccc(NC(=S)NC(=O)C2CC2)c(C)c1	-0.8%	-17.5%	11.2µM*	-18.8%	-1.5	?
COc1ccc(/C=C/C(=O)OCC(=O)NC2CC2)c(OC)c1	-0.1%	nt	-0.9%	-30.5%	-0.4	1.6%
CC(=O)c1cc(F)ccc1OCC(=O)Nc1ccc2c(c1)OCO2	6.6%	nt	1.26µM*	-18.0%	2.6	0.6%
COc1ccc(Nc2nnc(SCC(=O)N(CC(C)C)C3CCS(=O)(=O)C3)s2)cc1 (stereo not drawn)	nt	nt	7.08µM*	-23.6%	0.5	nt
CN1CCN(CCC(=O)Nc2ccc(OCc3ccccc3)cc2)CC1	-0.9%	0.7%	11.2µM*	-8.2%	-0.6	16.3%
Cc1cccc(-c2noc(-c3ccccc3C(=O)NCC3CCCO3)n2)c1 (stereo not drawn)	-7.0%	13.8%	6.31µM*	-8.9%	-1.9	-0.5%
COc1ccc(Cn2nnnc2CN(Cc2cc3ccc(C)cc3[nH]c2=O)C2CCCC2)cc1	-1.5%	1.9%	-55.8%	i	54.9*	-7.0%
COc1ccc(COc2ccc3c(C)cc(=O)oc3c2)cc1	nt	0.6%	2.51µM*	-20.5%	-0.6	?
CCc1ccc(NC(=O)CC2C(=O)N(c3ccc(F)cc3)C(=O)N2Cc2ccc(F)cc2)cc1 (stereo not drawn)	nt	nt	nt	i	nt	nt
CCOC(=O)c1cccc(NC(=O)CN2C(=O)c3ccccc3Sc3ncccc32)c1	nt	nt	13.9%	15.0%	nt	nt
O=C(CCCn1c(=S)[nH]c2ccsc2c1=O)Nc1ccc2c(c1)OCCO2	6.4%	2.5%	-3.7%	i	0.8	-0.4%
C=CCN1C(=O)[C@@H]2Cc3c([nH]c4ccccc34)C(c3cc(OC)c(OC)c(OC)c3)N2C1=S (stereo partly drawn)	2.3%	-2.8%	-23.4%	-1.5%	104.5*	?
Cn1c(SCc2ccccc2)nnc1-c1cnccn1	-4.1%	-9.5%	?	18.7%[57.5 µM]	0.4	0.7%
Clc1ccc(/C=N/Nc2nc(Cl)nc3ccccc23)cc1	-3.1%	3.8%	33.2%	-5.0%[57.5 µM]	-2.8	?
C=CCSc1n[nH]c(-c2ccc(OCCCC)cc2)n1	-2.7%	27.1%	7.94µM*	-35.9%	-0.3	?
O=C(NCc1ccccc1F)C1CCCN(C(=O)Nc2ccc(F)cc2)C1 (stereo not drawn)	1.5%	-5.4%	-1.4%	i	0.1	-1.3%
N/C(=N\OC(=O)c1ccc2ccccc2c1)c1cccc([N+](=O)[O-])c1	-8.0%	21.9%	66.7%	-8.3%	-1.0	?
O=C(/C=C/c1c(F)cccc1Cl)N1CCOCC1	-0.3%	4.4%	10µM*	-3.8%	-3.5	-14.0%
COC(=O)c1cc2n(n1)CCN(Cc1ccccc1Cl)C2=O	2.5%	0.0%	-34.2%	i	-1.6	?
O=C(CSc1ccc(-c2cccs2)nn1)Nc1ccccc1	9.5%	0.0%	-8.1%	-14.9%	-0.4	-21.0%
Cn1c(SCc2ccc(F)cc2)nnc1-c1cnccn1	4.3%	-3.1%	11.2µM*	i	2.5	?
O=C(Nc1nc2n(n1)C(c1ccccc1)C=C(c1ccccc1)N2)c1ccccc1 (stereo not drawn)	nt	nt	nt	-5.1%	nt	nt
SMILES	TCR activator	Mito fusion yeast	BRCA1 expr up	PTHR1 agonist	IL-2 act	BCR signal inh
O=C(N/N=C\c1ccc(Oc2ccccc2)cc1)c1csnn1	0.5%	?	12.6µM*	i	-0.9	0.1%
O=C(Nc1ccsn1)c1ccc(Cl)cc1Cl	-0.9%	-11.5%	2.51µM*	-12.5%	-0.5	3.6%
CC1SCC(NC(=O)c2cccc(Cl)c2)CS1 (stereo not drawn)	-4.4%	-1.7%	0.0%	i	-2.2	?
Clc1ccc(/C=N/NC2=Nc3cccc4cccc2c34)cc1	-0.8%[46.1 µM]	1.4%	-48.2%	i	69.6*	?
Cc1cc(Cl)ccc1OCC(=O)N1CCN(c2ncccn2)CC1	1.0%	17.9%	10.2%	-6.7%	-3.6	-9.7%
CC(Oc1ccccc1)C(=O)Nc1nnc(S(=O)(=O)N(C)c2ccccc2)s1 (stereo not drawn)	4.2%	12.6µM*	-27.9%	-25.3%	-2.5	7.6%
CN1CCN(CCc2nc3cc(NC(=O)c4ccco4)ccc3n2C)CC1	1.5%	6.1%	0.0%	-23.7%	1.5	?
Cc1ccc(C2NC(c3ccc4c(c3)OCO4)=CC(c3cc(Br)ccc3O)N2)cc1 (stereo not drawn)	nt	nt	-20.7%	nt	nt	nt
Cc1ccc(NC(=O)N2CCc3ccccc3C2)cc1C	1.3%	0.9%	10µM*	-6.7%	-0.5	?
O=[N+]([O-])c1cccc(-c2nnc(-c3ccc4c(c3)OCO4)o2)c1	1.4%[46.1 µM]	-8.7%	2.51µM*	-29.1%	-1.9	?
C=CCSc1n[nH]c(-c2ccc(OCCC)cc2)n1	nt	17.1%	3.55µM*	-33.8%[57.5 µM]	-3.3	?
O=C(Nc1nccs1)c1ccc(-c2ccccc2[N+](=O)[O-])o1	5.9%	-2.2%	3.55µM*	-30.4%	-0.7	?
Clc1ccc(C=NN2CCCCCC2)cc1Cl	8.3%	nt	8.91µM*	-39.9%	-3.3	nt
CCSc1ccc(-c2ccc(C)cc2)nn1	1.8%	4.7%	2.51µM*	-5.0%	-5.9	-13.6%
CCOC(=O)c1n[nH]n2c1nc(=S)c1ccccc12	0.6%	14.1µM*	-1.9%	-18.2%	0.6	?
CCOc1cc(/C=N/N=C2/NC(=O)C(CC(=O)O)S2)ccc1OCc1ccc(Cl)cc1Cl (stereo not drawn)	-20.9%	25.0%	-21.5%	i	1.0	-0.6%
CN1CCN(CCOc2ccc(-c3ccccc3)cc2)CC1	2.9%	-5.2%	7.94µM*	i	0.6	5.6%
CC1CCC(NC(=O)CN2C(=O)COc3ccc(S(=O)(=O)N4CCCC4)cc32)CC1 (stereo not drawn)	-0.3%[46.1 µM]	-2.2%	nt	nt	nt	-5.3%
Cc1cccc(Nc2nc3ccccc3s2)c1C	0.6%[46.1 µM]	0.3%	?	-9.8%	1.9	?
CC(=O)NCCc1nc2cc(NC(=O)c3ccc([N+](=O)[O-])cc3)ccc2n1C	11.6%	6.2%	6.31µM*	i	0.6	-0.3%
CCOc1ccc(NC(=O)COC(=O)c2ccccc2OCC(=O)N(C)C)cc1	nt	nt	24.9%	nt	nt	nt
CCC(=O)N/C(N)=N/c1nc2ccccc2o1	-15.2%	8.0%	2µM*	-26.0%	0.1	?
COC(=O)c1cc(NCc2c(F)cccc2Cl)ccc1N1CCOCC1	nt	-3.5%	-48.5%	2.51µM*	-2.6	?
CCOc1cc(C2NN=C(c3ccc(C)cc3)S2)ccc1O (stereo not drawn)	-5.2%[46.1 µM]	?	?	-5.7%	0.1	-7.7%
COc1cc(NC(=O)CCc2c(C)nn(-c3ccc4nncn4n3)c2C)cc(OC)c1OC	nt	nt	nt	-5.8%	nt	nt
CCCCCCCCNc1ncnc2ccccc12	0.8%	3.0%	-62.2%	4.3%[57.5 µM]	-0.2	15.9%
